EPAC2 antag: EPAC2 (human) antagonism; Q8WZA2; EPAC2 GEF exchange of Rap1B-BODIPY-GDP, fluorescence; Potency, µM (titrated, usually from 114 µM), hits mostly inhibitors; hit rate 0.18% among 360,000; further: nearly all actives have a fitted effect of over 45% in size
hERG WT inh: KCNH2 (human, wildtype) channel inhibition. AID 720551. hit rate 0.37% among 340,000. activity change, % at 1.84 µM. Q12809. U2OS, BacMam KCNH2, thallium flux FluxOr; stronger effect = lower value;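 active means maximum activity change below -70%; inconclusive means maximum activity change between -70% and -50%; inactive means maximum activity change above -50%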
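U2OS cells were transduced with wild-type KCNH2 virus (2.03 x 10^8 / mL) for 4 h at room temperature, then cultured overnight at 37 C. Thallium flux was read with FluxOr dye. Rate constants were normalized to DMSO controls.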
EPAC1 antagonist: EPAC1 (human) antagonism. O95398. EPAC1 GEF assay, Rap1b-BODIPY-GDP exchange fluorescence. Potency, µM (highest dose often 115 µM), usual class: inhibitors. hit rate 0.14% among 360,000; further: nearly all actives have a fitted effect of over 50% in size
Target sequence (O95398 whole entry, looked up): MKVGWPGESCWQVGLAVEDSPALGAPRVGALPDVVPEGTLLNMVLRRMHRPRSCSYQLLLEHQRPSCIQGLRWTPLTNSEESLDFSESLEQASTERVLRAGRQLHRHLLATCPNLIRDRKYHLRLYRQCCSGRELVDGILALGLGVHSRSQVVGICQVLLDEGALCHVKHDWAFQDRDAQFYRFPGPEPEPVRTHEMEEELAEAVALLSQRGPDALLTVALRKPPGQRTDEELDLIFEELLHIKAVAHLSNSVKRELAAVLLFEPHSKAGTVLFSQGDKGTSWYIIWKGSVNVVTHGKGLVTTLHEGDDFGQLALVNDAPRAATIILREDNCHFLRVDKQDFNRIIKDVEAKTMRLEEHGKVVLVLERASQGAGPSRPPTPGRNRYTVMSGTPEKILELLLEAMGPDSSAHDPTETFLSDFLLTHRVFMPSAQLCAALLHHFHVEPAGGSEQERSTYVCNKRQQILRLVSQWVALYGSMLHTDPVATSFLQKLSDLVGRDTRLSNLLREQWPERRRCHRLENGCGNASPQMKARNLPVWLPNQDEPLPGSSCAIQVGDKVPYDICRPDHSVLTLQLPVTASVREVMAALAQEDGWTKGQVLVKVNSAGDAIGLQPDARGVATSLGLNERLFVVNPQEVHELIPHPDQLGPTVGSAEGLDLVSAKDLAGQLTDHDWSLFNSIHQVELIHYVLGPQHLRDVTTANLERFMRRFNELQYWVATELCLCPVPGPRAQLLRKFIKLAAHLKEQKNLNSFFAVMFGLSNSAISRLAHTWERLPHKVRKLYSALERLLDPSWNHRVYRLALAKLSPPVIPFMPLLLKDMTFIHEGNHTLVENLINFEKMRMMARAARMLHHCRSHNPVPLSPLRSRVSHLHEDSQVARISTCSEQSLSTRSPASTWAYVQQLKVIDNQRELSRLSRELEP
KCNH2 3.1 block: inhibitors of human KCNH2 3.1 potassium channel isoform; U2OS KCNH2 3.1, thallium flux FluxOr; stronger effect = lower value; activity change, % (tested at about 1.8 µM); hit rate 0.95% among 340,000; AID 720553;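 active means maximum activity change below -70%; inconclusive means maximum activity change from -70% to -50%; inactive means maximum activity change above -50%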;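 further: thallium influx rate constant from kinetic fluorescence after stimulation buffer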
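Normalized rate constant (relative to positive and negative DMSO controls) derived from a 2 min kinetic fluorescence read after stimulation; U2OS cells expressing the 3.1 isoform via virus at 1.77 x 10^8 /mL.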
EPAC2 ag: activates human EPAC2 exchange factor | Q8WZA2 | EPAC2 activation, biochemical qHTS; response scale: 100% = 6.5 mM cAMP response | Potency, µM (series often up to 154 µM), usual class: activators | hit rate 0.079% among 360,000 | AID 720711; further: nearly all actives have a fitted effect of over 50% in size
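Setup: EPAC2 100 nM, labeled Rap1B complex 250 nM, free GDP 50 uM. Compound titrations pinned in, brief spin, 5 min room temperature incubation. Kinetic fluorescence read over 30 min, normalized to 6.5 mM cAMP.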
EPAC1 agonist: agonists of human EPAC1; O95398; EPAC1 agonist qHTS, biochemical assay; response scale: 100% = response to 6.5 mM cAMP; Potency, µM (titrated, usually from 154 µM), most hits filed as activators; hit rate 0.073% among 360,000; further: nearly all actives have a fitted effect of over 60% in size
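Compounds were pinned as a concentration titration into mixtures of EPAC1 (100 nM), BODIPY-GDP-loaded Rap1B (250 nM) and GDP (50 uM). After 5 min at room temperature, fluorescence was followed for 30 min; activity was scaled to 6.5 mM cAMP.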
Large screens that a line does not name were inactive. In the library only some 1.4% were active in any assay of this set; here they are far more common. Unless noted, the call rests on the fitted dose curve; in most records, active means well fitted curve in the direction sought with a large enough effect; inconclusive means small, poorly fitted or top-dose-only effect, or another doubt; inactive means no such curve, though single readings can be large; an effect the other way counts as inactive or inconclusive.

CCc1ccc(CN2CCC(n3nccc3NC(=O)c3ccccc3Cl)CC2)cc1	hERG WT inh -97.2, KCNH2 3.1 block -103.2
CC(C)(O)C#Cc1ccc(C(=O)NCCC(=O)O)s1	none
O=C(c1ccccc1)N1CCc2[nH]nc(-c3ccccc3)c2C1	KCNH2 3.1 block -94
CC1CC(C)CN(CCC(=O)Nc2ccc(Br)cc2)C1 (stereo not given)	EPAC1 antagonist inconclusive
COc1ccc(NS(=O)(=O)c2ccc(F)c(F)c2F)cc1S(=O)(=O)N1CCOCC1	none
COc1ccc(NS(=O)(=O)c2ccc(C(=O)N(C)Cc3cccs3)cc2)cc1	none
CC(C)OCCCNC(=O)C1CCC(CNS(=O)(=O)c2ccccc2)CC1 (stereo not given)	KCNH2 3.1 block -85
COc1ccccc1Cc1nnnn1CC(=O)O	KCNH2 3.1 block -91.8
CCN1CCc2nc3ccccc3c(C(=O)Nc3ccc(F)cc3)c2C1	hERG WT inh inconclusive, KCNH2 3.1 block -83
O=[N+]([O-])c1ccc(CN2CC(N3CCN(CCO)CC3)CS2(=O)=O)cc1 (stereo not given)	none
COc1ccc(OCC(=O)Nc2ccc3c(c2)nc(CCN2CCCCC2)n3C)cc1	KCNH2 3.1 block -72.4
CNC(=O)C1Cc2c(-c3ccccc3Oc3ccccc3)ccnc2O1 (stereo not given)	none (no result: hERG WT inh, KCNH2 3.1 block)
C[C@H](NC(=O)N1CCn2c1nc1ccccc12)C(=O)NC1CC1	KCNH2 3.1 block -136
CCN(Cc1ccccc1)C(=O)C1CCN(Cc2ccc(SC)cc2)CC1	hERG WT inh -114.5, KCNH2 3.1 block -94.2
COc1ccccc1N(CC(=O)Nc1cc(C)on1)S(=O)(=O)c1ccc(Cl)cc1	EPAC2 ag 4µM
Clc1cccc(Cl)c1Cn1nnc(N2CCCC2)n1	hERG WT inh -138
COc1ccc(CN2CCc3c([nH]c4ccccc34)C2)c(OC)c1C	KCNH2 3.1 block -79
Cc1cc(-c2ccc3ccccc3c2)n2ncnc2n1	none
CC(OC(=O)c1ccc(Br)o1)C(=O)NCC1CCCCC1 (stereo not given)	none
O=C(NCc1ccccc1)C12CN(Cc3ccccc3)CC1C(c1cccc([N+](=O)[O-])c1)=NO2 (stereo not given)	none
CCOc1nc(Nc2ccc(OC)cc2OC)nc(OCC)n1	none
O=c1[nH]cc(CN2CCOCC2)c(=O)[nH]1	KCNH2 3.1 block -82
Cc1cc(C)cc(N(C(C)C(=O)NCCC2=CCCCC2)S(C)(=O)=O)c1 (stereo not given)	none
Cc1c(C(=O)N2CCCCC2)oc2ccc(Br)cc12	EPAC2 antag inconclusive, EPAC1 agonist inconclusive
COc1ccc(NC(=O)c2cccn(CC=C(C)C)c2=O)cc1	KCNH2 3.1 block -101.7
O=C(CNC(=O)c1cccs1)Nc1ccc(N2CCOCC2)cc1	none
COc1ccc(NC(=O)CN2CCN(c3ccccn3)CC2)cc1Cl	none
CC1=NN(c2nc(N)nc(/C(C#N)=C/c3ccc([N+](=O)[O-])o3)n2)C(C)(C)C1	KCNH2 3.1 block -72.4
CCOC(=O)C=Nc1c(N)n(C)c(=O)n(C)c1=O	KCNH2 3.1 block -92
Cc1cc(C)c(S(=O)(=O)c2ccc(Cl)cc2)c(Cl)n1	none
CC(C)CC1C(=O)N(Cc2cn(CCC3OCCCO3)nn2)CCS(=O)(=O)N1Cc1ccc(-c2ccc(Cl)cc2)cc1 (stereo not given)	EPAC2 antag inconclusive
O=C(N/N=C/c1cc([N+](=O)[O-])ccc1Cl)c1cnccn1	hERG WT inh -144, KCNH2 3.1 block -188
O=C(CN1CCC(n2nnc3cc(C(F)(F)F)ccc32)CC1)Nc1ccc2c(c1)OCCO2	none
CCOC(=O)c1nc(C)sc1-c1ccnn1S(=O)(=O)c1cccc(Cl)c1	hERG WT inh -135

Source: PubChem (National Center for Advancing Translational Sciences (NCATS))
